Data on 39 compounds can be found in PubChem BioAssay AID651956 (Broad Institute, 2012).

Each structure is given as a SMILES string. Results with a measured potency or affinity are listed apart. Records with an inconclusive call do not appear. Active and inactive are the calls of the source.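 How the source made its calls: active means in every test run, a fitted half-maximal concentration for signal decrease at or below twice the highest tested concentration; inconclusive means runs disagree, flat 30 to 70% decrease, or poor fit; inactive means the rest.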

A short description of this assay: miR-122 activators in hepatoma reporter cells, dose response, cell-based, Huh7 psiCHECK-miR122, Renilla luciferase, cherry-picked (AID 651956).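 Further: Renilla luciferase from a miR-122 sensor reporter so lower signal means miR-122 activation.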 The following applies: 48 h; series mostly up to 35 µM.
As to `CN1C(=O)c2cc(NC(=O)c3cccs3)ccc2OC[C@@H]2O[C@@H](CC(=O)N3CCOCC3)CC[C@H]21`, the call was inactive.
As for `COC(=O)C[C@@H]1CC[C@H]2[C@@H](COc3ccc(NC(=O)Nc4ccccc4C)cc3C(=O)N2C)O1`, the entry is “inactive”; as for `COCC(=O)N(C[C@H]1N[C@@H](CO)[C@@H]1c1ccc(C2=CCCC2)cc1)C(C)C`, “inactive”; as for `COc1ccc(-c2cn3c(C)c(C(=O)Nc4cccc(NC(C)=O)c4)sc3n2)cc1`, “inactive”.
Next, `C[C@H]1CN([C@@H](C)CO)S(=O)(=O)c2ccc(C3=CCCC3)cc2O[C@H]1CN(C)Cc1cccnc1`: “inactive”.
Next, `CN(C[C@H]1[C@H](c2ccccc2)[C@@H](CO)N1CC1CC1)C(=O)c1cccc(F)c1`: “inactive”; `O=C(Nc1ccc(F)cc1)N1C[C@@H]2[C@H](c3ccccc31)[C@H](CO)N2C(=O)Cc1ccccc1`: “inactive”.
As to `CCNC(=O)Nc1ccc2c(c1)C(=O)N(C)[C@H]1CC[C@@H](CC(=O)NCCOC)O[C@@H]1CO2`, the call was inactive.
As for `C[C@H](CO)N1C[C@H](C)[C@H](CN(C)S(=O)(=O)c2ccc(F)cc2)Oc2ccc(NS(C)(=O)=O)cc2C1=O`, the entry is “inactive”; as for `CC(C)Oc1ccc(C(CCN)C2CCCCC2)cc1` (centres undefined), “inactive”.
Next, `CCCNC(=O)C[C@H]1CC[C@@H]2[C@H](COc3ccc(NS(=O)(=O)c4ccccc4C)cc3C(=O)N2C)O1`: “inactive”; `CN1C(=O)c2cc(NC(=O)c3cccs3)ccc2OC[C@@H]2O[C@H](CC(=O)NCCN3CCCCC3)CC[C@H]21`: “inactive”; `CC(C)C(=O)Nc1ccc2c(c1)C(=O)N(C)[C@H]1CC[C@@H](CC(=O)NCCCN(C)C)O[C@H]1CO2`: “inactive”.
Next, `CN1C(=O)c2cc(NC(=O)Nc3ccc(Cl)cc3)ccc2OC[C@@H]2O[C@@H](CC(=O)NCCN3CCCCC3)CC[C@H]21`: “inactive”; `CN[C@H]1C[C@H]2c3[nH]c4ccc(-c5ccc(OC)cc5)cc4c3CCN2C(=O)[C@H]1[C@H](C)O`: “inactive”.
For `Cc1ccc(C2CC(C(F)(F)F)n3nc(C(=O)NCc4ccco4)cc3N2)cc1` (centres undefined), the outcome was inactive.
Next, `c1cnc(N2CCN(Cc3c[nH]c4ccccc34)CC2)nc1`: “inactive”.
As for `CC(=O)Nc1ccc2c(c1)C(=O)N(C)[C@@H]1CC[C@H](CC(=O)NC3CCCCC3)O[C@H]1CO2`, the entry is “inactive”; as for `COc1ccc(-c2c(C(C)=O)c(C)nc3sc4c(c23)NC(c2ccccc2)NC4=O)cc1` (centres undefined), “inactive”.
As for `COc1ccc(C(NC(C)=O)c2cc(Cl)c3cccnc3c2O)cc1` (centres undefined), the entry is “inactive”.
Turning to `CN(Cc1ccccc1)C(=O)COC(=O)c1ccccc1Nc1ccccc1`, the compound was called inactive.
On to `CCCNC(=O)N1[C@@H]2CN(C(=O)c3ccccc3)c3ccccc3[C@@H]2[C@@H]1CO`, for which the compound was called inactive.
Next, `CNC(=O)C[C@H]1CC[C@@H]2[C@H](COc3ccc(NC(=O)c4ccccc4OC)cc3C(=O)N2C)O1`: “inactive”.
`C=CCc1c(OC)ccc2ccc(=O)oc12`: the result was inactive.
In the case of `CN1CCN(c2ccc(Cl)cc2NC(=O)c2ccc(S(=O)(=O)N3CCCCCC3)cc2)CC1`, the call was inactive.
For `Cc1ccccc1NCN1C(=O)C2C3C=CC(C3)C2C1=O` (centres undefined), the compound was called inactive.
`COCCNC(=O)C[C@H]1CC[C@@H]2[C@H](COc3ccc(NC(=O)C4CCOCC4)cc3C(=O)N2C)O1`: the result was inactive.
Next, `C[C@H](CO)N1C[C@H](C)[C@@H](CN(C)CC2CCCCC2)OCCCC[C@H](C)Oc2ccc(NC(=O)Nc3cccc4ccccc34)cc2C1=O`: “inactive”.
Next, `Cc1ccccc1NC(=O)Nc1ccc2c(c1)C(=O)N(C)[C@H]1CC[C@@H](CC(=O)O)O[C@H]1CO2`: “inactive”; `CCC(=O)Nc1ccc2c(c1)C(=O)N(C)[C@@H]1CC[C@H](CC(=O)Nc3cccc(OC)c3)O[C@@H]1CO2`: “inactive”; `Cc1cc(C(=O)Nc2cccc(O)c2)co1`: “inactive”.
Next, `CNC(=O)C[C@@H]1CC[C@H]2[C@@H](COc3ccc(NC(=O)NC(C)C)cc3C(=O)N2C)O1`: “inactive”.
Regarding `COc1ccc(C(C#N)Nc2ccc(C)cc2)cc1` (centres undefined), the compound was called inactive.
Turning to `O=C(N/N=C/c1ccco1)c1cccc(N2CCCC2=O)c1`, the compound was called inactive.
Next, `CCN(CC)CCOc1cccc(C(C)C)c1`: “inactive”; `COc1ccc(NC(=O)N(C)C[C@H]2Oc3cc(C#CCC(C)C)ccc3S(=O)(=O)N([C@@H](C)CO)C[C@H]2C)cc1`: “inactive”; `CCCNC(=O)C[C@H]1CC[C@@H]2[C@H](COc3ccc(NC(=O)c4cccs4)cc3C(=O)N2C)O1`: “inactive”.
As for `CN1C(=O)c2cc(NC(=O)Nc3ccccc3Cl)ccc2OC[C@H]2O[C@H](CC(=O)O)CC[C@H]21`, the entry is “inactive”; as for `N#Cc1cccc(NC(=O)Nc2cccs2)c1`, “inactive”.
